JMJD2A Tudor: blocks the human JMJD2A Tudor domain; O75164; AlphaScreen JMJD2A-Tudor / H3K4me3 peptide binding; Potency, µM (series often up to 114 µM), for the others: top-dose activity change, negative = inhibition, hits mostly inhibitors; 4.4% of 390,000 active; AID 504339; further: on the % scale 0 is the no-effect control and ±100 the full control effect; nearly all actives have a fitted effect of over 50% in size
Target sequence (O75164 whole entry, looked up, the tested form may be a part): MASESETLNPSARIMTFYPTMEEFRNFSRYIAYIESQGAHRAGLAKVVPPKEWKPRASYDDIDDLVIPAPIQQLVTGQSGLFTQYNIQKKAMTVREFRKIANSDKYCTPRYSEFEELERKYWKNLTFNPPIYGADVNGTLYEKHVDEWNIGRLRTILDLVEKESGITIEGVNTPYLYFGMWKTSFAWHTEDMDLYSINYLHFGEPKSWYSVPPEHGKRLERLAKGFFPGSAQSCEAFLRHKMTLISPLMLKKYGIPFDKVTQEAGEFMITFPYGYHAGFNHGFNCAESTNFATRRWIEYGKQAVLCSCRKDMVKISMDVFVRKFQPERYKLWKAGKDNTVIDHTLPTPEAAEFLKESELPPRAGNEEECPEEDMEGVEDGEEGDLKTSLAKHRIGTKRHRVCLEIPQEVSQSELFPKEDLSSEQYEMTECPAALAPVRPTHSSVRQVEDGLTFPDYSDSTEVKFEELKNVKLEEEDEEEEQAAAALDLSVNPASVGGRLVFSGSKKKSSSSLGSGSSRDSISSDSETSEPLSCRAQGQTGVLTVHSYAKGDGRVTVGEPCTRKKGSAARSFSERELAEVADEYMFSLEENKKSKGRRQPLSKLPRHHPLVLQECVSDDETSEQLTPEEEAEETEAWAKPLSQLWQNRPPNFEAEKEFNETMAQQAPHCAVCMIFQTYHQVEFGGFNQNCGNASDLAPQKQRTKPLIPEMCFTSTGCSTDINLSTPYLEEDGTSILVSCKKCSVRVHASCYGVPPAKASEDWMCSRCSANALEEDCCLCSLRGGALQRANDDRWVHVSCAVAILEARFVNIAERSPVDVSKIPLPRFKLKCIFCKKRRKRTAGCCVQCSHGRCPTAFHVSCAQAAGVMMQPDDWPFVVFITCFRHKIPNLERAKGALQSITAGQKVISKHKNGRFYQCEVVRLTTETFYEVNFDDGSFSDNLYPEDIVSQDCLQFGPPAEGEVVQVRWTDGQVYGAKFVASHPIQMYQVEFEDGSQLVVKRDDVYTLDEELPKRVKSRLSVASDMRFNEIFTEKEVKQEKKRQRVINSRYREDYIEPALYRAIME
HP1b chromo inh: HP1-beta chromodomain-methylated histone interaction inhibition; 0.56% of 390,000 active; P83916; Potency, µM (top dose mostly 114 µM), inactives show at the top dose activity change, negative = inhibition, hits mostly inhibitors; AlphaScreen HP1-beta / biotin-H3K9me3 peptide binding; further: nearly all actives have a fitted effect of over 70% in size
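AlphaScreen: HP1-beta (50 nM) preformed 30 min with biotin-H3(1-18)K9me3 peptide (50 nM) in PBS pH 7.4, 0.01% Tween-20. Compound added for 30 min at RT, then streptavidin donor/nickel chelate acceptor beads (10 ug/mL) for 30 min.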
BAZ2B block: inhibitors of human BAZ2B bromodomain; Potency, µM (titrated, usually from 114 µM), without a hit: at the highest dose activity change, negative = inhibition, actives largely listed as inhibitors; Q9UIF8; AID 504333; 4.4% of 360,000 active; AlphaScreen BAZ2B-H3K14Ac peptide displacement; further: on the % scale 0 is the no-effect control and ±100 the full control effect; nearly all actives have a fitted effect of over 60% in size
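AlphaScreen displacement: compounds (up to 110uM) incubated 30 min at room temperature with a preformed 50 nM BAZ2B/50 nM biotinylated H3K14Ac peptide complex in PBS pH 7.4 with Tween-20. Donor and acceptor beads at 10 ug/mL final added, 20 min light-protected before reading.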
12-LOX inh: inhibitors of human 12S-lipoxygenase ALOX12; 1.1% of 580,000 active; purified 12hLO, xylenol orange hydroperoxide absorbance; P18054; Potency, µM (titrated, usually from 108 µM), inactives show top-dose activity change, negative = inhibition, hits mostly inhibitors; further: on the % scale 0 is the no-effect control and ±100 the full control effect
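Purified human 12hLO (150 nM final) in 25 mM Hepes, 0.01% Triton X-100, pH 7.0 was preincubated 15 min at room temperature with compound. Then 40 uM arachidonic acid was added, 30 min. Hydroperoxide was read by Fe-XO absorbance ratio 573/405 nm.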
PLK1 PBD inh: PLK1 (human) polo-box domain binding inhibition; P53350; Plk1 PBD binding of FITC phosphopeptide, fluorescence polarization; Potency, µM, for inactives: max response, negative = inhibition, most hits filed as inhibitors; 2.8% of 360,000 active; AID 720504; further: series mostly up to about 57 µM; on the % scale 0 is the no-effect control and ±100 the full control effect; nearly all actives have a fitted effect of over 65% in size
G9a block: G9a (human) methyltransferase inhibition | AID 504332 | Potency, µM (titrated, usually from 102 µM), inactives show at the top dose activity, negative = inhibition, hits mostly inhibitors | G9a H3K9 monomethylation, AlphaScreen, 2 h | Q96KQ7 | 8.8% of 350,000 active; further: on the % scale 0 is the no-effect control and ±100 the full control effect; nearly all actives have a fitted effect of over 75% in size
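G9a (20 nM) preincubated 15 min RT with compounds, then 500 nM biotinylated H3K9 peptide and 20 uM SAM added; 2 h RT reaction. Monomethyl-H3K9 product detected by AlphaScreen with anti-H3K9me1 antibody, streptavidin donor and anti-rabbit IgG acceptor beads.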
* = called active by the depositor; ? = inconclusive; · = not tested or not shown; ! = repeats disagree; [ ] = another dose, or the depositor's remark. An excerpt weighted towards active compounds, which were near 9% of everything screened. The call rests on the fitted dose curve; in most records, active means well fitted curve in the direction sought with a large enough effect; inconclusive means small, poorly fitted or top-dose-only effect, or another doubt; inactive means no such curve, though single readings can be large; an effect the other way counts as inactive or inconclusive. Potency means the concentration at half of the fitted maximal effect.

SMILES | JMJD2A Tudor | HP1b chromo inh | BAZ2B block | 12-LOX inh | PLK1 PBD inh | G9a block
COC(=O)c1c(C)n(Cc2ccccc2)c2ccc(O)cc12 | -15.4% | 37.8% | -37.4% | 15.8µM*! | 1.1% | 8.91µM*
O=C1OCc2cc(N=Nc3c(O)[nH]c(=O)[nH]c3=O)ccc21 | -9.4% | 40.0% | -8.7% | ? | 1.9% | ?
Cc1ccccc1CN1Cc2cnnn2-c2ccccc2C1C#N (stereo unspecified) | -3.6% | 54.3% | · | ? | ? | ·
CN(C)C1C(=O)C(C(N)=O)C(=O)C2(O)C(=O)C3C(=O)c4c(O)cccc4C(C)(O)C3C(O)C12 (stereo unspecified) | · | · | · | · | · | 3.55µM*
CCCCn1c(O)c(/C=C2\C=Nc3ccccc32)c(=O)[nH]c1=O | -21.9% | 12.5% | -4.5% | 10.8% | -19.9% | 70.8µM*
Nc1ccc2c(c1)Cc1ccccc1-2 | ? | ? | 50.1µM* | -3.7% | -23.8% | ?
Fc1ccc(CNC2CN3CCC2CC3)cc1 (stereo unspecified) | 2.6% | 26.9% | -20.2% | -14.2% | -2.9% | ?
COc1ccc(CCNCc2ccc(F)cc2)cc1OC | -8.4% | 29.5% | 13.2% | -2.3% | -8.0% | 76.9%[59 µM]
COC(=O)C1=C(c2cccc(OCc3ccccc3)c2)C[C@@H]2CC[C@H]1N2C(=O)NCc1ccc(N(C)C)cc1 | 20µM* | ? | 10µM* | 7.6% | -3.4% | -7.5%[2.33 µM]
Cc1ccccc1NC1=NCC(C)S1 (stereo unspecified) | -10.6% | 24.6% | 4.2% | 19.0% | 0.0% | 16.9%[59 µM]
CCOC(=O)c1cccc([P+](=O)O)c1 | 28.2µM* | 18.3% | 0.2% | -15.7% | 0.2% | -26.3%[59 µM]
CN(C)[C@H]1CCCCN(C(=O)Cc2ccc(S(C)(=O)=O)cc2)C1 | · | · | · | 2.0% | · | ·
OCC(Cl)CCl (stereo unspecified) | -17.2% | 24.3% | -4.9% | 16.5% | -4.7% | 1.0%[0.501 µM]
COc1ccc(-c2n[nH]c(=S)n2-c2ccc3c(c2)OCCO3)cc1OC | 3.16µM* | 8.2% | -10.2% | ? | -11.8% | ·
Cc1[nH]c2ccc(OC(F)(F)F)cc2c1CCNCc1ccc(Cl)cc1 | 12.6µM* | ? | 50.1µM* | ? | -14.5% | ?
C[C@@H]1CC2(CCCC[N+]2(C)C)C[C@H]1C | ? | -2.2% | -17.1% | ? | -6.9% | 11.2µM*
N[C@@H](Cn1oc(=O)[nH]c1=O)C(=O)O | 3.98µM* | -7.5% | · | ? | -1.0% | 10µM*!
C=C(C)Cn1c(-c2cccs2)n[nH]c1=S | 5.62µM* | -11.5% | -18.3% | ? | -14.7% | 14.1µM*
CCOc1ccc(CN(CCc2ccc3c(c2)OCO3)Cc2cc(OC)ccc2O)cc1 | 22.4µM* | ? | ? | ? | · | 3.16µM*
CC1N(C)c2cc(NC(=O)c3ccco3)c(P(=O)(Nc3ccc([N+](=O)[O-])cc3)N3CCOCC3)cc2C1(C)C (stereo unspecified) | ? | ? | ? | -4.9% | 0.0% | 50.1µM*
CCOP(=S)(OCC)SCCSCC | 55.9% | 119.0% | 73.9% | -1.6% | 3.5% | 8.1%[0.501 µM]
COC(=O)C1=C(c2ccccc2OCc2ccccc2)C[C@@H]2CC[C@H]1N2C(=O)NCc1ccc(Cl)cc1 | -14.8% | 28.7% | -5.1% | -5.7% | -0.4% | -5.7%[0.501 µM]
CCN(c1ccc(C(O)(C(=O)OC)C(F)(F)F)cc1)S(=O)(=O)c1ccccc1 (stereo unspecified) | 9.9%[11.4 µM] | -13.5% | 2.2% | 32.7% | 26.7µM* | -4.3%[59 µM]
CC(C)n1c(O)c(C2c3cc(Cl)ccc3Oc3[nH]c(=O)n(C(C)C)c(=O)c32)c(=O)[nH]c1=O (stereo unspecified) | -16.2% | 9.1% | -23.8% | · | 1.34µM* | 4.47µM*
CC1(C)C(=O)C=C[C@]2(C)[C@H]3CC[C@@]4(C)[C@H](c5ccoc5)OC(=O)[C@H]5O[C@]54[C@]3(C)[C@H](O)C[C@@H]12 | 0.0% | 44.9% | ? | · | -1.0% | ?
SMILES | JMJD2A Tudor | HP1b chromo inh | BAZ2B block | 12-LOX inh | PLK1 PBD inh | G9a block
O=C1NC(=S)N(c2ccc(F)cc2)C(=O)/C1=C/c1ccccc1O | -2.9% | 30.6% | 0.2% | ? | -28.7% | -19.2%
CC1=C/C(=N\NC(=S)NCCc2ccccc2)CC(C)(C)C1 | 50.1µM* | -11.4% | ? | 4.47µM* | -5.9% | 39.8µM*
CCOC(=O)C1C(=O)NC23CCCC2C1c1ccccc1O3 (stereo unspecified) | -5.0% | 25.3% | -7.2% | -24.4% | -1.5% | -48.9%
Cc1cccc(-n2nc(C)c(C(=O)N3CCN(c4ccccc4)CC3)c2-n2cccc2)c1 | ? | -4.5% | ? | -18.1% | · | -34.7%[59 µM]
Cc1ccccc1N1C(=O)CC(=O)N(c2ccccc2C)C1=O | -4.9% | 17.7% | -1.6% | -18.2% | -1.2% | 0.7%[59 µM]
C#C[C@H]1CN2CC[C@H]1C[C@@H]2CNS(=O)(=O)c1ccc2ccccc2c1 | · | · | · | -13.2%[176 µM] | · | ·
CN1C(=O)C(=Cc2ccc(SC3CCCCC3)o2)C(=O)N(C)C1=O | ? | ? | 56.2µM* | ? | 0.597µM* | 12.6µM*
O=[N+]([O-])c1ccc(CN2CC=C(c3ccccc3)CC2)cc1 | ? | 6.7% | ? | · | -3.3% | ?
Cc1[nH]c2ccc(OC(F)(F)F)cc2c1CCNCc1cccc([N+](=O)[O-])c1 | 7.08µM* | ? | 50.1µM* | ? | 2.7% | 50.1µM*
COc1ccc(C#Cc2ccc3c(c2)O[C@H](CN(C)C(C)=O)[C@H](C)CN([C@@H](C)CO)S3(=O)=O)cc1 | · | · | · | ? | 23.8µM* | ·
CCS(=O)(=O)N1CCN(C2CCC(C)CC2)CC1 (stereo unspecified) | 6.31µM* | ? | 56.2µM* | ? | -6.4% | 5.62µM*
CCN1CCN(CC(=O)c2c(C)n(Cc3ccccc3)c3ccc(OC)cc23)CC1 | ? | ? | -23.7% | 0.0% | 21.2µM* | -46.9%[59 µM]
CC(C)[C@@]1(NC(=O)[C@@H]2C[C@@H]3c4cccc5[nH]cc(c45)C[C@H]3N(C)C2)O[C@@]2(O)[C@@H]3CCCN3C(=O)[C@H](Cc3ccccc3)N2C1=O | -30.9% | 5.3% | 39.8µM* | ? | 5.0% | ?
O=C(Nc1nn[nH]n1)c1cccc([N+](=O)[O-])c1 | 22.4µM* | 19.6% | 79.4µM* | -8.7% | -4.5% | 25.1µM*
O=C(c1ccc(F)cc1)N1CCC(N2CCCCCC2)CC1 | ? | ? | 50.1µM* | -1.7% | -6.4% | 17.8µM*
COc1cc2c(cc1OCC1CC1)NC(=O)C21CCN(c2ccnc(C)n2)CC1 | · | · | · | -26.9%[176 µM] | · | ·
CCN(C)C(C)Cc1cccc(C(F)(F)F)c1 (stereo unspecified) | · | · | · | -15.5% | · | ·
CN1C(=O)C(=Cc2ccc(N3CCCCCC3)cc2)C(=O)N(C)C1=O | -16.9% | 18.8% | -14.8% | ? | 1.5µM* | ·
CC(C)=CCSc1nnc([C@@H](N)Cc2c[nH]c3ccccc23)o1 | ? | ? | -7.9% | -13.3% | -14.8% | 3.55µM*
CC(C)[N+](C)(C)CC#CC(O)(c1ccccc1)c1ccccc1 | -6.6% | -3.3% | -20.2% | ? | -1.2% | ?
CN1C(=O)N(C)C(=O)C(CCc2ccncc2)(CCc2ccncc2)C1=O | -12.0% | 16.4% | -3.1% | 38.3% | 0.7% | ·
COC(=O)c1ccc(N2CCN(C)CC2)c([N+](=O)[O-])c1 | -12.4% | 11.2% | -21.8% | -14.3% | -12.6% | -31.2%
